{"source": "PubChem BioAssay AID1851", "about": "(National Center for Advancing Translational Sciences (NCATS), 2009)", "note": "Values joined by “and” are separate entries in the source; they are usually repeats but may differ in a detail not shown here. Equal values may be shown once. Screen size: about 16,000 compounds; about 5,800 (36%) were called active. Another 23% or so got no clear call; they are omitted. The list shows a part of the results. Values without a mark were called inactive. Calls come from the whole dose curve; as a rule, active = well fitted curve in the direction sought with a large enough effect; inconclusive = small, poorly fitted or top-dose-only effect, or effect the other way; inactive = no such curve, though single readings can be large or run the other way. % is set by controls: 0 for no effect and ±100 for the full control effect."}
{"biological_target": "Cytochrome P450 2C19 (Homo sapiens) (UniProt P33261)", "sequence (P33261 whole entry, looked up)": "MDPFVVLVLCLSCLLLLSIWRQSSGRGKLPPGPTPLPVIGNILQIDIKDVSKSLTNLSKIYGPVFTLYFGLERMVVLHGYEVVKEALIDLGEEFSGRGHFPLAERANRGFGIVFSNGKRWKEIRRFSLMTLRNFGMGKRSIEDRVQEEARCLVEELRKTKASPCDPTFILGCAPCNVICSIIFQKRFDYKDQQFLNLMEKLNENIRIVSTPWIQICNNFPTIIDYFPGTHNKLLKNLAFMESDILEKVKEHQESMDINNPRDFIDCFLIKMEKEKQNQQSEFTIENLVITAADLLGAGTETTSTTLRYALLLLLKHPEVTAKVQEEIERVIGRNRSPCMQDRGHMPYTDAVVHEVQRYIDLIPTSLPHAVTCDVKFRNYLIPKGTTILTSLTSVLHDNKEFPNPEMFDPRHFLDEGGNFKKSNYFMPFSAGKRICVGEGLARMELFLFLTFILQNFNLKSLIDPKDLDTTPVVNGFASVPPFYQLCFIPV", "experiment": "Cytochrome panel assay with activity outcomes", "settings": "recombinant CYP, pro-luciferin dealkylation, luminescence, p450-cyp2c19; series mostly up to 57.1 µM"}
{"smiles": "COc1cccc(Nc2ncc3nc(-c4ccc(Cl)cc4)c(=O)n(CCC#N)c3n2)c1", "AC50": "inactive"}
{"smiles": "CC1=C(C(=O)Nc2ccccc2)C(c2ccco2)NC(=S)N1", "note": "(stereo unspecified)", "AC50": "35.5 µM (active)"}
{"smiles": "COC(=O)CCCC(=O)O", "activity, negative = inhibition": "37.5% [at 11.4 µM]"}
{"smiles": "COc1ccc2nccc(C(=O)O)c2c1", "activity, negative = inhibition": "-26% [at 25.6 µM]"}
{"smiles": "CC(=O)c1cc2ccccc2oc1=O", "AC50": "inactive"}
{"smiles": "COc1ccc(O)c(/C=N/NC(=O)CSc2nnc(C)n2-c2ccccc2)c1", "AC50": "inactive"}
{"smiles": "C[C@@H](C(=O)NCc1ccccn1)[C@H]1C[C@]1(C)[C@H](NC(=O)OCc1ccccc1)c1ccccc1", "AC50": "2 µM (active)"}
{"smiles": "O=C(c1cc(C(F)(F)F)cc(C(F)(F)F)c1)N1CCC[C@@]2(CCN(c3ccccn3)C2)C1", "AC50": "inactive"}
{"smiles": "Cc1ccc(S(=O)(=O)Oc2cc(S(=O)(=O)O)cc3cc(S(=O)(=O)O)cc(N)c23)cc1", "activity, negative = inhibition": "7.86% [at 11.4 µM]"}
{"smiles": "C[C@@H]1CC[C@H]2C(=O)NC[C@@H](O)CN2[C@@H]1c1ccc(Br)cc1", "AC50": "2 µM (active)"}
{"smiles": "CC(C)NC[C@H](O)COc1cccc2ccccc12", "AC50": "inactive"}
{"smiles": "Nc1ncnc2c1c(-c1ccc(Oc3ccccc3)cc1)cn2C1CCCC1", "AC50": "25.1 µM (active)"}
{"smiles": "COc1ncc2nc(-c3cc(F)cc(F)c3)c(=O)n(-c3ccccc3)c2n1", "AC50": "inactive"}
{"smiles": "OCCCNCc1ccccn1", "activity, negative = inhibition": "31.9% [at 11.4 µM]"}
{"smiles": "COc1ccc(CCN2C(=O)C(Oc3ccccc3C)C2c2ccc3c(c2)OCO3)cc1OC", "note": "(stereo unspecified)", "AC50": "0.501 µM (active)"}
{"smiles": "c1ccc(-c2noc(CSc3nnnn3C3CCCCC3)n2)cc1", "AC50": "1.26 µM (active)"}
{"smiles": "O=C1C(=O)N(Cc2ccc(Cl)c(Cl)c2)c2ccccc21", "AC50": "inactive"}
{"smiles": "Cc1ccnc(NCn2nnc3ccccc32)c1", "AC50": "15.8 µM (active)"}
{"smiles": "Cc1cc(NC(=O)Nc2ccc(F)cc2)no1", "AC50": "14.1 µM (active)"}
{"smiles": "Cc1ccc(NC(=O)c2cccc(N(C)C)c2)cc1NC(=O)c1ccc(O)cc1", "AC50": "inactive"}
{"smiles": "NNC(=O)[C@@H](O)[C@H](O)[C@H](O)CO", "activity, negative = inhibition": "16% [at 11.4 µM]"}
{"smiles": "CCOC(=O)CC(Nc1nc(N2CCOCC2)nc(N2CCOCC2)n1)c1ccccc1Cl", "note": "(stereo unspecified)", "AC50": "3.16 µM (active)"}
{"smiles": "COc1ccccc1OCCCOc1ccc([N+](=O)[O-])cc1Cl", "AC50": "0.316 µM (active)"}
{"smiles": "CC(C)(CN)CN", "activity, negative = inhibition": "26.4% [at 11.4 µM]"}
{"smiles": "O=C(CCC1CCCCC1)Nc1c2c(nn1-c1ccc(F)cc1)CS(=O)(=O)C2", "AC50": "15.8 µM (active)"}
{"smiles": "CCN(CC)C(=O)Cn1cc(/C=C(\\C#N)C(=O)N2CCN(c3ccccc3)CC2)c2ccccc21", "AC50": "2 µM (active)"}
{"smiles": "CCOC(=O)c1c(NC(=O)c2ccc(N3CCOCC3)c([N+](=O)[O-])c2)sc(C)c1C", "AC50": "inactive"}
{"smiles": "COC(=O)[C@@H]1C[C@H]1[C@@H](NC(=O)c1cnccn1)c1ccccc1", "AC50": "inactive"}
{"smiles": "COC(=O)N1CCC2(CC1)CN(c1ccc(-c3ccccc3)cc1)C2", "AC50": "inactive"}
{"smiles": "Cc1nc(NS(=O)(=O)c2ccc(Br)cc2)c2c3c(sc2n1)CCC3", "AC50": "3.55 µM (active)"}
{"smiles": "Nc1nc(NCCc2ccc(O)cc2)nc2nc(-c3ccco3)nn12", "AC50": "inactive"}
{"smiles": "CCCC/C=C/C(NC(=O)c1ccccc1)c1ccccc1", "note": "(stereo unspecified)", "AC50": "7.94 µM (active)"}
{"smiles": "CCOC(=O)c1c(-c2ccccc2)csc1NC(=O)c1cccc(N2C(=O)CCC2=O)c1", "AC50": "3.55 µM (active)"}
{"smiles": "COC(=O)[C@H](Cc1ccccc1)NC(=O)[C@@H](C)CO", "AC50": "1.26 µM (active)"}
{"smiles": "CCC(C)c1ccc(Nc2ncccc2C#N)cc1", "note": "(stereo unspecified)", "AC50": "4.47 µM (active)"}
{"smiles": "CN=C(NC#N)NCCSC[C@H]1N=CN=C1C", "activity, negative = inhibition": "-24.8% [at 25.6 µM]"}
{"smiles": "COc1ccc(C(=O)N2CCC3(CC2)CN(C(=O)NC(C)C)C3)cc1", "AC50": "inactive"}
{"smiles": "COCCn1c(=O)c(-c2ccc(F)cc2)nc2cncnc21", "AC50": "inactive"}
{"smiles": "COc1ccc(CCn2c(C)cc(C(=O)CSc3nc(N)cc(=O)[nH]3)c2C)cc1", "AC50": "3.55 µM (active)"}
{"smiles": "O=C1C2C3C=CC(C2C(=O)N1CN1CCOCC1)C1C2C(=O)N(CN4CCOCC4)C(=O)C2C31", "note": "(stereo unspecified)", "activity, negative = inhibition": "22.1% [at 11.4 µM]"}
{"smiles": "CCNc1ncc2nc(-c3ccc(F)cc3)c(=O)n(CCC#N)c2n1", "AC50": "inactive"}
{"smiles": "CC(=O)Nc1ccc(S(=O)(=O)c2ccc(N)cc2)cc1", "AC50": "15.8 µM (active)"}
{"smiles": "N#C/C(=C\\c1ccc(Cl)cc1)c1nc2ncccc2[nH]1", "AC50": "25.1 µM (active)"}
{"smiles": "CC1CCc2c(C(=O)Nc3nccs3)csc2C1", "note": "(stereo unspecified)", "AC50": "2.82 µM (active)"}
{"smiles": "O=C(O)Cc1ccc(NC(=O)C2CCCCC2C(=O)O)cc1", "note": "(stereo unspecified)", "AC50": "inactive"}
{"smiles": "O=C(Nc1ccccc1N1CCN(C(=O)c2ccccc2)CC1)c1cc(Br)ccc1Cl", "AC50": "3.16 µM (active)"}
{"smiles": "COC(=O)[C@@H]1C[C@H]1[C@@H](NC(=O)c1ccccc1)c1ccccc1", "AC50": "1.26 µM (active)"}
{"smiles": "CC(C)[C@H](N)c1nnc(SCc2ccc(Cl)cc2)o1", "AC50": "0.178 µM (active)"}
{"smiles": "Cc1ccccc1C(=O)c1cccn1CC(=O)NCc1ccco1", "AC50": "11.2 µM (active)"}
{"smiles": "COCCCNC(=O)C1CCN(S(=O)(=O)N(CC(C)C)CC(C)C)CC1", "AC50": "inactive"}
{"smiles": "C[C@@H](c1ccccc1)N1C(=O)[C@H]2[C@@H]3[C@H](O)[C@H](O)CC(=O)[C@H]3CC[C@H]2C1=O", "activity, negative = inhibition": "13.8% [at 11.4 µM] and 0.79% [at 11.4 µM]"}
{"smiles": "COc1cccc(-c2nc(Nc3ccncc3)c3ccccc3n2)c1", "AC50": "3.16 µM (active)"}
{"smiles": "Cn1c(=O)c(-c2cccs2)nc2cnc(Oc3ccccc3)nc21", "AC50": "inactive"}
{"smiles": "COC(=O)N1CCC2(CCN(C(=O)Nc3ccc(OC)cc3)CC2)CC1", "AC50": "inactive"}
{"smiles": "COc1cccc(OCCCOc2ccccc2C(C)C)c1", "AC50": "3.16 µM (active)"}
{"smiles": "CN(C)c1ccc(-c2cncnc2N(C)Cc2ccco2)cc1", "AC50": "0.251 µM (active)"}
{"smiles": "Cc1ccc(CNC(=O)CN2C(=O)COc3ccc(C)cc32)cc1", "AC50": "2.82 µM (active)"}
{"smiles": "COc1cccc(N2C(=O)C(CC(=O)Nc3ccccc3)N(C3CCCCC3)C2=O)c1", "note": "(stereo unspecified)", "AC50": "4.47 µM (active)"}
{"smiles": "CN(C(=O)Cn1nnc(-c2cccc(C(F)(F)F)c2)n1)C1CCCCC1", "AC50": "inactive"}
{"smiles": "O=C(O)CCc1ccc(-c2ccccc2)[nH]1", "activity, negative = inhibition": "-7.89% [at 11.4 µM]"}
{"smiles": "CN(C)c1ncnc2ccc(-c3cccnc3)cc12", "AC50": "inactive"}
{"smiles": "COC(=O)[C@H]1C[C@@H]1[C@H](NC(=O)c1cnccn1)c1ccccc1", "AC50": "inactive"}
{"smiles": "CO[C@@H]1/C=C\\O[C@@]2(C)Oc3c(C)c(O)c4c(c3C2=O)C(=N[C@H]2CC[C@H](O)O[C@@H]2C)C=C(NC(=O)/C(C)=C\\C(=O)[C@@H]2C[C@@H]2[C@@H](O)[C@H](C)[C@@H](O)[C@H](C)[C@H](OC(C)=O)[C@@H]1C)C4=O", "AC50": "2.51 µM (active)"}
{"smiles": "Cc1noc(C)c1C(=O)N1CCC2(CCN(Cc3ccncc3)CC2)CC1", "AC50": "inactive"}
{"smiles": "Cn1c(=O)c2cc(S(=O)(=O)NCCC(=O)NCc3ccccc3Cl)ccc2n(C)c1=O", "AC50": "inactive"}
{"smiles": "O=C1C(SCCO)=C(SCCO)C(=O)c2ccccc21", "AC50": "0.0794 µM (active)"}
{"smiles": "O=c1c(-c2ccc(F)c(F)c2)nc2cncnc2n1Cc1ccccc1Cl", "AC50": "6.31 µM (active)"}
{"smiles": "Cc1c(N2CCCC2)cc2c(c1NC(=O)c1ccccc1Cl)C(C)(C)CC2(C)C", "AC50": "0.794 µM (active)"}
{"smiles": "CC(C)(C)NC(=O)C(=O)N/N=C/c1ccc(Br)cc1", "AC50": "14.1 µM (active)"}
{"smiles": "Cc1cccc(C(=O)c2ccccc2C(=O)O)c1O", "AC50": "inactive"}
{"smiles": "CCc1cccc2c(-c3ccccc3)c3c(nc12)OCC3", "AC50": "7.94 µM (active)"}
{"smiles": "CC(=O)NNc1cccc(Cl)n1", "AC50": "inactive"}
{"smiles": "COc1ccc(Oc2ncc3nc(-c4cc(F)cc(F)c4)c(=O)n(C)c3n2)cc1", "AC50": "inactive"}
{"smiles": "O=S1(=O)C=C(Oc2ccc3ccccc3c2)c2ccccc21", "AC50": "3.55 µM (active)"}
{"smiles": "O=C(NCc1ccccc1)C(c1ccncc1)N(C(=O)c1csnn1)C1CC1", "note": "(stereo unspecified)", "AC50": "8.91 µM (active)"}
{"smiles": "COCCn1c(=O)c(-c2ccc(F)c(F)c2)nc2cncnc21", "AC50": "inactive"}
{"smiles": "C(=Nc1cnc2ccccc2c1)c1ccc2ccccc2n1", "activity, negative = inhibition": "34% [at 11.4 µM]"}
{"smiles": "Nc1nc(Cl)nc2c1ncn2[C@@H]1O[C@@H](CO)[C@@H](O)[C@H]1O", "AC50": "inactive"}
{"smiles": "O=C(/C=C/c1ccccc1)N1CCN(Cc2nc3ccccc3c(=O)[nH]2)CC1", "AC50": "22.4 µM (active)"}
{"smiles": "Fc1ccc(COc2ccc(Br)cc2CNCc2ccncc2)cc1", "AC50": "0.1 µM (active)"}
{"smiles": "Cc1ccc2c(c1)NCC(C(=O)NC1CCCCC1)O2", "note": "(stereo unspecified)", "AC50": "3.55 µM (active)"}
{"smiles": "O=C(Nc1cccc(-c2nc3ncccc3o2)c1)c1sc2cc(Cl)ccc2c1Cl", "AC50": "inactive"}
{"smiles": "O=C(OC(C(=O)NC1CCCC1)c1ccncc1)C1=Cc2ccccc2OC1", "note": "(stereo unspecified)", "AC50": "1.12 µM (active)"}
{"smiles": "COc1ccc2[nH]c(-c3ccccc3)c(CCNC(C)=O)c2c1", "AC50": "7.94 µM (active)"}
{"smiles": "Cc1ccccc1C(C(=O)NC1CCCC1)N(C(=O)Cc1cccs1)c1ccc2c(c1)OCCO2", "note": "(stereo unspecified)", "AC50": "14.1 µM (active)"}
{"smiles": "CC(C)NC[C@@H](O)COc1cccc2ccccc12", "AC50": "inactive"}
{"smiles": "CN(C)CCCNc1ncnc2nc[nH]c12", "activity, negative = inhibition": "19.7% [at 11.4 µM]"}
{"smiles": "Cc1nc(SCc2cccc(Oc3ccccc3)c2)n[nH]1", "AC50": "5.01 µM (active)"}
{"smiles": "N#Cc1cccc(-c2nc3cnc(N4CCOCC4)nc3n(C[C@H]3CCCO3)c2=O)c1", "AC50": "inactive"}
{"smiles": "CC(c1ccc(Cl)cc1)n1c(-c2ccc3ccccc3n2)n[nH]c1=S", "note": "(stereo unspecified)", "AC50": "0.447 µM (active)"}
{"smiles": "COc1cc2c(cc1NC(=O)c1cc(-c3cccnc3)nc3ccc(C)cc13)oc1ccccc12", "AC50": "3.55 µM (active)"}
